Assay results from the supplement of paper PMC10849652.
About 7,900 targets were measured; listed, in parts, are those with a hit and a random draw of the rest. About 0.6% of all pairs of compound and target were hits. A number with no mark means an inactive call.

compound: CNC(=O)c1ccc(Nc2ncc(C(F)(F)F)c(NCc3nccnc3N(C)S(C)(=O)=O)n2)cc1 [defactinib]; experiment: log2 fold change, soluble protein after heating vs DMSO (PISA); higher = thermal stabilisation; K562 cells, 10 uM, 30 min; active = over 0.2 and 3.5 SD of the protein, either way, in both replicates (recomputed)
In short: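 K562 cells (2×10^6 cells/mL) were treated with 10 μM compound for 30 min, and aliquots were heated for 3 min over 48°C-58°C. Pooled aliquots were extracted in PBS with 0.5% NP-40 at 4°C, and the supernatant after 21,000xg for 90 min was measured by TMTpro 16plex LC-MS/MS with channel sums equalised. Reported thermal stability, relative to control samples and from duplicates, is a log2 fold change.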

UniProt Q6UX07, sequence (Q6UX07 whole entry, looked up): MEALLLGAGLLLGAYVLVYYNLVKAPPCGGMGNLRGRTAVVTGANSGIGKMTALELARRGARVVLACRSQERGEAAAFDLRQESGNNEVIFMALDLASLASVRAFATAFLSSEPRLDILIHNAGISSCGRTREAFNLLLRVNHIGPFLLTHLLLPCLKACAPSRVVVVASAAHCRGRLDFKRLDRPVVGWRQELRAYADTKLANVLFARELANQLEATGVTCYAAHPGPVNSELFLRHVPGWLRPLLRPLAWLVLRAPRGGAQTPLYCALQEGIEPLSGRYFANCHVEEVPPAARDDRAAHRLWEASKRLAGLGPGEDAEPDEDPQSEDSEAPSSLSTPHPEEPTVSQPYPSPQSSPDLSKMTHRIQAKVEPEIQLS
UniProt P41091, sequence (P41091 whole entry, looked up): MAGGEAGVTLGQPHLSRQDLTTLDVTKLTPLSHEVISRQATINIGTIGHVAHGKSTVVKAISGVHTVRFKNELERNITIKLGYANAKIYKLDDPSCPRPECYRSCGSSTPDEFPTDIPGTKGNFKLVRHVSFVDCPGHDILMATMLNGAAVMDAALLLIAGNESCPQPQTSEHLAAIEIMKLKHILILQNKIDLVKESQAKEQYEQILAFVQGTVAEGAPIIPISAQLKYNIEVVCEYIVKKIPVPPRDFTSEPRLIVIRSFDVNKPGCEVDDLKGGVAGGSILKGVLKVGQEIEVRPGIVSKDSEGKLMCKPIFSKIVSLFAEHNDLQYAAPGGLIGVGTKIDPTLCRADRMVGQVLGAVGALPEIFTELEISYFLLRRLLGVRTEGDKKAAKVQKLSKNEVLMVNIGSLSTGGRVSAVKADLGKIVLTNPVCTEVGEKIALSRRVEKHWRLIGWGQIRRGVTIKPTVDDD
UniProt Q96A65, sequence (Q96A65 whole entry, looked up): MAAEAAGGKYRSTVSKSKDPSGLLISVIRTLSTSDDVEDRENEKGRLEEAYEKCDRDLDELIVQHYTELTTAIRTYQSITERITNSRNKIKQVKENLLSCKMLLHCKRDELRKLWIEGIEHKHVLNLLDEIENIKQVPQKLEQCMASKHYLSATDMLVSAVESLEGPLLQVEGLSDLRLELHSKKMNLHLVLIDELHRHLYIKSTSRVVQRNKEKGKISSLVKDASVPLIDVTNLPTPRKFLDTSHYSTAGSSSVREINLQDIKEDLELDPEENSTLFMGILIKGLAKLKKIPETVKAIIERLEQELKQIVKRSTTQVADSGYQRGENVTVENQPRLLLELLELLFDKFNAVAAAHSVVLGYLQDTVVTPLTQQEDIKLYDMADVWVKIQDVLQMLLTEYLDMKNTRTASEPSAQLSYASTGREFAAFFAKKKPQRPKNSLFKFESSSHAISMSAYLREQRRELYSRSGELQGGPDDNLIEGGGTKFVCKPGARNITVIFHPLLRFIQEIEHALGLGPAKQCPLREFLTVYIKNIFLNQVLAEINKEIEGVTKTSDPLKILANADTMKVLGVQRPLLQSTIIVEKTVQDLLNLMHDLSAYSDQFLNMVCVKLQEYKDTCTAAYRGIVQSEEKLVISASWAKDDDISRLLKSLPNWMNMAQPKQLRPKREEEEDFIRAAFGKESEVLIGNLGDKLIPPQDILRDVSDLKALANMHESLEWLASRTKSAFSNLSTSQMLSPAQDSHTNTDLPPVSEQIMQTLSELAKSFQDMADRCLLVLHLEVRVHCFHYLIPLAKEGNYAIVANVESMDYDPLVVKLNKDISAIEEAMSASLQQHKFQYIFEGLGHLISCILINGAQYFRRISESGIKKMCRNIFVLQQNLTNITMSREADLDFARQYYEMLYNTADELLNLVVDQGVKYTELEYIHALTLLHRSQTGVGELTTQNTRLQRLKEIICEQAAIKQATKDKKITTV
UniProt Q8NF50, sequence (Q8NF50 whole entry, looked up): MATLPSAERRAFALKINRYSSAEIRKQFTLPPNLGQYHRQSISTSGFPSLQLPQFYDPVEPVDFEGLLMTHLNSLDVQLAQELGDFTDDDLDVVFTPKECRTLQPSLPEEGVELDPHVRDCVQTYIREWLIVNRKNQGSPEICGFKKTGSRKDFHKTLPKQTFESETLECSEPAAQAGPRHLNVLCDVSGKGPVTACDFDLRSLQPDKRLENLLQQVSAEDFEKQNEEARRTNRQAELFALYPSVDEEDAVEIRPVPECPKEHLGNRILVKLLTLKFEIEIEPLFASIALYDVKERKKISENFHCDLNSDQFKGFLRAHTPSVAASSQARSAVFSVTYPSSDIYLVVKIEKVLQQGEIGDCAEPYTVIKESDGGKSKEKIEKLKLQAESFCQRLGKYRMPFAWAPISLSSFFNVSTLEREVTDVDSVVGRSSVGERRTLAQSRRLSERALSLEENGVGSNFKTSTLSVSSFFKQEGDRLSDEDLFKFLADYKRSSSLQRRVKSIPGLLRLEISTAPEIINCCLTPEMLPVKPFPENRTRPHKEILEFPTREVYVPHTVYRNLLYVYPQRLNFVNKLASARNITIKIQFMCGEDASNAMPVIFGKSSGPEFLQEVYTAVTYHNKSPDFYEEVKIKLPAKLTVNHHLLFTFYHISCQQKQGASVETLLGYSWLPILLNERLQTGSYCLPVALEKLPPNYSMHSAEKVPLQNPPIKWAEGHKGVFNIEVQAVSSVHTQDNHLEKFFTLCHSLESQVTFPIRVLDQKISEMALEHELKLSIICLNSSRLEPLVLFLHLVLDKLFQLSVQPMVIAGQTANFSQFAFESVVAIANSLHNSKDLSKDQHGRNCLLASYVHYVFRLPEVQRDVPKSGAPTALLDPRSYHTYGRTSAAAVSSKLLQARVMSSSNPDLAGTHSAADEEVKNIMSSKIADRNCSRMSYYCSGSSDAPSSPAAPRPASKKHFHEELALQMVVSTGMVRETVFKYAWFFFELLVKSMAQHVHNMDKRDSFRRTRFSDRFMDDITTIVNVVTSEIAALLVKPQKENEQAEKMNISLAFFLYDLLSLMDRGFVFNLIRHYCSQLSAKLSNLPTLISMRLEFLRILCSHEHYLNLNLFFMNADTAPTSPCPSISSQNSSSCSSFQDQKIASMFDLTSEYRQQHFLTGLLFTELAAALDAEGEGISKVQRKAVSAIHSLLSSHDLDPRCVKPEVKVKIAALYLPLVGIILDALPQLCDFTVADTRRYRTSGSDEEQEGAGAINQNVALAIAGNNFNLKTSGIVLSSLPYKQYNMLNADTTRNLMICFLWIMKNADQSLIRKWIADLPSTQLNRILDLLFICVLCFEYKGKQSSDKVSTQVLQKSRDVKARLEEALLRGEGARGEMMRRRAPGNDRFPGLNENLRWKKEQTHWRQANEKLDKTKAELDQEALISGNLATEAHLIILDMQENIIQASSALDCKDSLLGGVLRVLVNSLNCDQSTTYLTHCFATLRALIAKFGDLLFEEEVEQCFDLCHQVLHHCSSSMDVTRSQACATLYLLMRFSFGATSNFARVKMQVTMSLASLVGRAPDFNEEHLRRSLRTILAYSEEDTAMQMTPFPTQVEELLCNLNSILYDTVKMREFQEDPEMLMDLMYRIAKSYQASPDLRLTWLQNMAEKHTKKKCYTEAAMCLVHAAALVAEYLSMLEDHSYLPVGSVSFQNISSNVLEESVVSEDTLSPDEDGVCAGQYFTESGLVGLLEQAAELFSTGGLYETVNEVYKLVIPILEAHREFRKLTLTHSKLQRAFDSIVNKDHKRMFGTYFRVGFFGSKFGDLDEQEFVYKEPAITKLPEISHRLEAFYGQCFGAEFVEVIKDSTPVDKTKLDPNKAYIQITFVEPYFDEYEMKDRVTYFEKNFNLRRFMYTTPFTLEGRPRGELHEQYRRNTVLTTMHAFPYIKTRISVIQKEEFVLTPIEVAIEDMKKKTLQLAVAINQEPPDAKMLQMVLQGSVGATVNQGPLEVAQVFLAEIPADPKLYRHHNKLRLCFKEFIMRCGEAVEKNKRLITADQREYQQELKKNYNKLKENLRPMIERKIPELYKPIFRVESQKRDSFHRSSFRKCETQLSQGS
UniProt Q9UER7, sequence (Q9UER7 whole entry, looked up): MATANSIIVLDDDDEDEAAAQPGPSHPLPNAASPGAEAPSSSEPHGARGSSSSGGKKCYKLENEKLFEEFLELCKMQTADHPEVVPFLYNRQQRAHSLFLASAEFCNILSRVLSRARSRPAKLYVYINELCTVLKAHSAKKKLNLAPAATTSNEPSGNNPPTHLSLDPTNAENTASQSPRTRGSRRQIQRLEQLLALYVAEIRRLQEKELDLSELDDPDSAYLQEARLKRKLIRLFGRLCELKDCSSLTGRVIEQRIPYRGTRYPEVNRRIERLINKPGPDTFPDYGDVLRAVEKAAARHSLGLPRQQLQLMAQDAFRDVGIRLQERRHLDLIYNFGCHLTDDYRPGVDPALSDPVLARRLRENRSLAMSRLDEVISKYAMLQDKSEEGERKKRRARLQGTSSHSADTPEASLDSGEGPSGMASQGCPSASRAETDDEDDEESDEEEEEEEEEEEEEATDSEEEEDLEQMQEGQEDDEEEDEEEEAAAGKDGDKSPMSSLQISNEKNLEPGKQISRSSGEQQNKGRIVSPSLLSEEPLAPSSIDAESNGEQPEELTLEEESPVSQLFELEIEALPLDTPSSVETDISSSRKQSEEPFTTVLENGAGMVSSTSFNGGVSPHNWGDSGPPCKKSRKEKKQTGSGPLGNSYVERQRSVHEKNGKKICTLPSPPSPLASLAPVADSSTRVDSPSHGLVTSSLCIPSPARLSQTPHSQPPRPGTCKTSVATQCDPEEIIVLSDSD
UniProt P25774, sequence (P25774 whole entry, looked up): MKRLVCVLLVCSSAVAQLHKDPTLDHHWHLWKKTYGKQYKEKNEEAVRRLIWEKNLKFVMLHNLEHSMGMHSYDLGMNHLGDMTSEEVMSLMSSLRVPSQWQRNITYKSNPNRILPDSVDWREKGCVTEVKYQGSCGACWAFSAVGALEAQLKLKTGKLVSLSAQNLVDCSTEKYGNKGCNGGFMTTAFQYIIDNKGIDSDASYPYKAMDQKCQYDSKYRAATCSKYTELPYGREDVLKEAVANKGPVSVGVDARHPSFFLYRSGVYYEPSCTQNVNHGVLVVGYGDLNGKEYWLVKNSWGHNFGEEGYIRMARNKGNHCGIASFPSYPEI

Target | log2 fold change
CTNNB1 (UniProt P35222) | 0.074
DENND10 (UniProt Q8TCE6) | -0.058
EXOSC10 (UniProt Q01780) | 0.015
EXOC4 (UniProt Q96A65) | -0.049
DEGS1 (UniProt O15121) | -0.18
DDX27 (UniProt Q96GQ7) | 0.651
EDC4 (UniProt Q6P2E9) | -0.148
CTSV (UniProt O60911) | 0.011
DCP2 (UniProt Q8IU60) | 0.098
ERLIN2 (UniProt O94905) | 0.026
DPYSL2 (UniProt Q16555) | 0.02
ELAC1 (UniProt Q9H777) | -0.031
FAM50A (UniProt Q14320) | -0.203
FAM118A (UniProt Q9NWS6) | -0.179
DIP2A (UniProt Q14689) | -0.059
DNAJC24 (UniProt Q6P3W2) | 0.116
EZH2 isoform 2 (UniProt Q15910) | -0.207
DHRS13 (UniProt Q6UX07) | -0.032

Target | log2 fold change
FAM193B (UniProt Q96PV7) | 0.231
ECPAS (UniProt Q5VYK3) | -0.06
DMAC1 (UniProt Q96GE9) | -0.048
DNAH10 (UniProt Q8IVF4) | 0.004
DOCK8 (UniProt Q8NF50) | 0.242
ERCC6 (UniProt Q03468) | 0.016
ETNK1 (UniProt Q9HBU6) | -0.001
DYNC1I2 isoform 5 (UniProt Q13409) | 0.001
CUX1 isoform 3 (UniProt P39880) | -0.065
EIF2S3 (UniProt P41091) | 0.114
CUTA isoform 2 (UniProt O60888) | -0.027
EIF2AK1 (UniProt Q9BQI3) | -0.008
DNAH5 (UniProt Q8TE73) | 0.015
EPHX2 (UniProt P34913) | -0.002
EDEM2 (UniProt Q9BV94) | 0.036
ELOVL5 isoform 2 (UniProt Q9NYP7) | -0.016
DAXX (UniProt Q9UER7) | 0.005
CTSS (UniProt P25774) | 0.074
